“And” between values parts separate entries of the source, which are not always exact repeats. Equal values may be shown once. Out of some 5,500 compounds screened, about 2,000 (36%) were called active. Another 18% or so got no clear call; they are omitted. Rule as the data show it: active = normalized growth mostly below about 0.91 (no sharp cut-off); inconclusive = no clear call, values can overlap the other calls; inactive = mostly above about 0.92. Some of the results follow.
Assay: chemical genetic growth profiling, strain panel (AID 1159580);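 also: tested at 20 µM; growth read once vehicle control cultures reached saturation at 30 °C; 1 = growth at the plate median or of vehicle wells; lower values mean less growth of the strain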
Settings: S. cerevisiae deletion strains, growth OD

Structure (SMILES): O=C(O[C@@H]1Cc2c(O)cc(O)cc2O[C@@H]1c1cc(O)c(=O)c2c(O)c(O)cc([C@H]3Oc4cc(O)cc(O)c4C[C@H]3O)c2c1)c1cc(O)c(O)c(O)c1
- normalized growth (locus YAL021C, strain ccr4, stronger effect = lower value): 0.0928 (active)
- normalized growth (locus YAL026C, strain drs2, stronger effect = lower value): 0.46 (active)
- normalized growth (locus YAL030W, strain snc1, stronger effect = lower value): 0.715 (active)
- normalized growth (locus YBL061C, strain skt5, stronger effect = lower value): 0.531 (active)
- normalized growth (locus YBR009C, strain hhf1, stronger effect = lower value): 0.556 (active)
- normalized growth (locus YBR021W, strain FUR4, stronger effect = lower value): 0.918 (inactive)
- normalized growth (locus YBR023C, strain chs3, stronger effect = lower value): 0.457 (active)
- normalized growth (locus YBR171W, strain sec66, stronger effect = lower value): 0.938 (inactive)
- normalized growth (locus YBR229C, strain ROT2, stronger effect = lower value): 0.67 (active)
- normalized growth (locus YBR231C, strain swc5, stronger effect = lower value): 0.427 (active)
- normalized growth (locus YBR279W, strain paf1, stronger effect = lower value): 0.549 (active)
- normalized growth (locus YCL011C, strain gbp2, stronger effect = lower value): 0.62 (active)
- normalized growth (locus YCL016C, strain dcc1, stronger effect = lower value): 0.765 (active)
- normalized growth (locus YCL029C, strain bik1, stronger effect = lower value): 0.801 (active)
- normalized growth (locus YCL061C, strain MRC1, stronger effect = lower value): 0.765 (active)
- normalized growth (locus YCL069W, strain vba3, stronger effect = lower value): 0.797 (active)
- normalized growth (locus YCR088W, strain abp1, stronger effect = lower value): 0.911 (active)
- normalized growth (locus YDL005C, strain med2, stronger effect = lower value): 0.949 (inactive)
- normalized growth (locus YDL035C, strain GPR1, stronger effect = lower value): 0.224 (active)
- normalized growth (locus YDL040C, strain nat1, stronger effect = lower value): 0.767 (active)
- normalized growth (locus YDL074C, strain BRE1, stronger effect = lower value): 0.42 (active)
- normalized growth (locus YDL101C, strain DUN1, stronger effect = lower value): 0.233 (active)
- normalized growth (locus YDL134C, strain PPH21, stronger effect = lower value): 0.184 (active)
- normalized growth (locus YDL185W, strain tfp1, stronger effect = lower value): 0.992 (inactive)
- normalized growth (locus YDL192W, strain arf1, stronger effect = lower value): 0.828 (active)
- normalized growth (locus YDR001C, strain nth1, stronger effect = lower value): 0.984 (inactive)
- normalized growth (locus YDR069C, strain doa4, stronger effect = lower value): 0.116 (active)
- normalized growth (locus YDR101C, strain arx1, stronger effect = lower value): 0.896 (active)
- normalized growth (locus YDR137W, strain rgp1, stronger effect = lower value): 0.497 (active)
- normalized growth (locus YDR150W, strain NUM1, stronger effect = lower value): 0.829 (active)
- normalized growth (locus YDR159W, strain sac3, stronger effect = lower value): 0.838 (active)
- normalized growth (locus YDR162C, strain NBP2, stronger effect = lower value): 0.144 (active)
- normalized growth (locus YDR195W, strain ref2): 0.814 (active)
- normalized growth (locus YDR297W, strain sur2, stronger effect = lower value): 0.599 (active)
- normalized growth (locus YDR318W, strain mcm21, stronger effect = lower value): 0.877 (active)
- normalized growth (locus YDR334W, strain swr1, stronger effect = lower value): 0.571 (active)
- normalized growth (locus YDR335W, strain msn5, stronger effect = lower value): 0.638 (active)
- normalized growth (locus YDR388W, stronger effect = lower value): 0.93 (inactive)
- normalized growth (locus YDR392W, strain spt3, stronger effect = lower value): 0.84 (inactive)
- normalized growth (locus YDR502C, strain sam2, stronger effect = lower value): 0.69 (active)
- normalized growth (locus YEL003W, strain gim4, stronger effect = lower value): 0.659 (active)
- normalized growth (locus YEL037C, strain rad23, stronger effect = lower value): 0.709 (active)
- normalized growth (locus YEL061C, strain CIN8 (second series), stronger effect = lower value): 0.936 (inactive)
- normalized growth (locus YER015W, strain faa2, stronger effect = lower value): 0.292 (active)
- normalized growth (locus YER016W, strain bim1, stronger effect = lower value): 0.859 (active)
- normalized growth (locus YER110C, stronger effect = lower value): 1.03 (inactive)
- normalized growth (locus YER111C, strain swi4, stronger effect = lower value): 0.694 (active)
- normalized growth (locus YER155C, strain BEM2 (second series), stronger effect = lower value): 0.849 (active)
- normalized growth (locus YER155C, strain BEM2, stronger effect = lower value): 0.887 (active)
- normalized growth (locus YER167W, strain BCK2, stronger effect = lower value): 0.78 (active)
- normalized growth (locus YFR010W, strain ubp6, stronger effect = lower value): 0.63 (active)
- normalized growth (locus YGL078C, strain dbp3, stronger effect = lower value): 1.02 (inactive)
- normalized growth (locus YGL086W, strain mad1, stronger effect = lower value): 0.669 (active)
- normalized growth (locus YGL167C, strain pmr1, stronger effect = lower value): 0.422 (active)
- normalized growth (locus YGL173C, strain kem1, stronger effect = lower value): 0.277 (active)
- normalized growth (locus YGL227W, strain vid30, stronger effect = lower value): 0.991 (inactive)
- normalized growth (locus YGL240W, strain doc1, stronger effect = lower value): 0.81 (active)
- normalized growth (locus YGL248W, strain PDE1, stronger effect = lower value): 0.474 (active)
- normalized growth (locus YGL253W, strain hxk2, stronger effect = lower value): 0.588 (active)
- normalized growth (locus YGR135W, strain pre9, stronger effect = lower value): 0.789 (active)
- normalized growth (locus YGR252W, strain gcn5, stronger effect = lower value): 0.75 (active)
- normalized growth (locus YHR013C, strain ard1, stronger effect = lower value): 0.329 (active)
- normalized growth (locus YHR027C, strain rpn1, stronger effect = lower value): 0.191 (active)
- normalized growth (locus YHR030C, strain SLT2, stronger effect = lower value): 1.01 (inactive)
- normalized growth (locus YHR079C, strain IRE1 (second series), stronger effect = lower value): 0.946 (inactive)
- normalized growth (locus YHR079C, strain IRE1, stronger effect = lower value): 1.03 (inactive)
- normalized growth (locus YHR094C, strain hxt1, stronger effect = lower value): 1.02 (inactive)
- normalized growth (locus YHR129C, strain ARP1, stronger effect = lower value): 0.565 (active)
- normalized growth (locus YHR142W, strain chs7, stronger effect = lower value): 0.532 (active)
- normalized growth (locus YHR200W, strain rpn10, stronger effect = lower value): 0.845 (active)
- normalized growth (locus YIL066C, strain RNR3, stronger effect = lower value): 0.153 (active)
- normalized growth (locus YIL073C, strain SPO22, stronger effect = lower value): 0.198 (active)
- normalized growth (locus YIL125W, strain kgd1, stronger effect = lower value): 1.04 (inactive)
- normalized growth (locus YIR030C, strain dcg1, stronger effect = lower value): 0.973 (inactive)
- normalized growth (locus YJL092W, strain hpr5, stronger effect = lower value): 0.882 (active)
- normalized growth (locus YJL095W, strain BCK1 (second series), stronger effect = lower value): 0.489 (active)
- normalized growth (locus YJL095W, strain BCK1, stronger effect = lower value): 0.185 (active) and 0.996 (inactive)
- normalized growth (locus YJL115W, strain asf1, stronger effect = lower value): 0.947 (inactive)
- normalized growth (locus YJL129C, strain trk1, stronger effect = lower value): 0.829 (active)
- normalized growth (locus YJL134W, strain LCB3, stronger effect = lower value): 0.825 (active)
- normalized growth (locus YJL154C, strain vps35, stronger effect = lower value): 0.886 (active)
- normalized growth (locus YJL164C, strain tpk1, stronger effect = lower value): 0.489 (active)
- normalized growth (locus YJL166W, strain qcr8, stronger effect = lower value): 0.485 (active)
- normalized growth (locus YJL168C, strain set2, stronger effect = lower value): 0.997 (inactive)
- normalized growth (locus YJL187C, strain SWE1 (second series), stronger effect = lower value): 0.13 (active)
- normalized growth (locus YJL187C, strain SWE1, stronger effect = lower value): 0.604 (active)
- normalized growth (locus YJR043C, strain POL32, stronger effect = lower value): 0.244 (active)

From PubChem BioAssay AID1159580 (chemical genetic matrix, 2015)
